Experimental data from PubChem BioAssay.
“And” between values parts separate entries of the source, which are not always exact repeats. Equal entries are not always repeated. Records with an inconclusive call do not appear. The source made the active and inactive calls. Rule as the data show it, unless noted: active = inhibition above about 80%; inactive = the rest.

Legend:
[1] = viability loss in pontine glioma line – cell-based, SU-DIPG-XXV, MIPE5.0, CellTiter-Glo, qHTS, dose response (AID 1347065; cut-off not given, nearly all actives have AC50 up to about 26 µM;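 also: cells exposed to compound for 48 hours before ATP readout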); conditions: CellTiter-Glo ATP luminescence
[2] = SU-DIPG-VI glioma cell viability, MIPE4.0 library, CellTiter-Glo luminescence, qHTS (AID 1347066; cut-off not given, nearly all actives have AC50 up to about 30 µM;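 also: cells exposed to compound for 48 hours before readout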); conditions: CellTiter-Glo ATP luminescence
[3] = JHH-DIPG-1 glioma cell viability, MIPE5.0 library, CellTiter-Glo luminescence, qHTS (AID 1347067; cut-off not given, nearly all actives have AC50 up to about 26 µM;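 also: cells exposed to compound for 48 hours before readout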); conditions: JHH-DIPG-1 glioma viability, CellTiter-Glo ATP luminescence
[4] = SU-DIPG-XXV glioma cell viability, MIPE5.0 library, qHTS (AID 1347068; cut-off not given, nearly all actives have IC50 up to about 30 µM)
[5] = phospholipid biosynthesis inhibitors in animal cells, primary screen, cell-based, LOPAC library, screen 4 (AID 1347384; call rule not given here); conditions: phospholipid biosynthesis inhibition screen, at 10 µM
[6] = survival rescue of mitochondrial mutant cells in low glucose, primary screen, MELAS cybrids, Rieske KO mouse fibroblasts, CellTiter-Glo (AID 1508586;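 active = mean z-score across replicates of 1.96 or higher in either the MELAS or the Rieske mutant cell line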;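 also: z relative to plate mean and SD of compound and empty wells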)
[7] = biological target: NAD(+) hydrolase SARM1 (Homo sapiens) (UniProt Q6SZW1); experiment: SARM1 TIR NADase inhibitors, cell lysate, NAD-Glo luminescence (AID 1508614;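 active = compound whose remaining NAD level is above about 45 nM, limit read from the data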;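 also: higher remaining NAD means stronger inhibition of SARM1 NADase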); conditions: SAM-TIR HEK293T lysate NADase, at 1 µM, stronger effect = higher value
[8] = biological target: Mitogen-activated protein kinase 7 (Homo sapiens) (UniProt Q13164); experiment: ERK5 transactivation activators in reporter cells, primary screen, cell-based, HTS (AID 1508626;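 active = luciferase signal above three times the same-plate solvent-only control wells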;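 also: luciferase driven by Gal4-ERK5 fusion binding five Gal4 sites before minimal TATA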); conditions: HeLa Gal4-ERK5 transactivation, 18 h, at 5 µM, stronger effect = higher value
[9] = viability rescue of complex I mutant cybrids, primary screen, cell-based, galactose medium, ATP luminescence (AID 1645843;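 active = z-score of at least 1.8 in each of two replicates, scored against plate mean and spread of sample wells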;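 also: positive z means more ATP and so rescue of galactose-driven cybrid death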); conditions: complex I mutant cybrid cells, 72 h, stronger effect = higher value
[10] = LFS_MB_P medulloblastoma growth inhibition, cell-based, chromothripsis tumors, cisplatin or BGB combos (AID 1671449); conditions: LFS_MB_P medulloblastoma cells;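 also: cells exposed for 96 hours; 0% = vehicle DMSO and 100% = killing by high DMSO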
[11] = HDN33 neuroblastoma growth inhibition, cell-based, chromothripsis tumors, cisplatin or BGB combos (AID 1671450); conditions: HDN33 neuroblastoma cells, stronger effect = higher value;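 also: cells exposed to compound for four days; 0% = vehicle DMSO and 100% = cell killing by high DMSO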
[12] = ICB984 medulloblastoma cell growth inhibition, synergistic combos for chromothripsis tumors, cisplatin or BGB combos (AID 1671451; call rule not given here;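 also: cells exposed for 96 hours before readout; 0% = vehicle DMSO and 100% = killing by high DMSO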); conditions: ICB984 medulloblastoma cells, drug combinations, stronger effect = higher value
[13] = LFS_MB_1R medulloblastoma cell growth inhibition, synergistic combos for chromothripsis tumors, cisplatin or BGB combos (AID 1671452); conditions: LFS_MB_1R medulloblastoma cells, stronger effect = higher value;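 also: cells exposed for 96 hours before readout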
[14] = HTB85 osteosarcoma cell growth inhibition, synergistic combos for chromothripsis tumors, BGB or cisplatin IC20 combos (AID 1671453); conditions: HTB85 osteosarcoma cells, drug combinations, stronger effect = higher value;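 also: cells exposed for 96 hours before readout; 0% = vehicle DMSO and 100% = high DMSO killing control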
[15] = CRL2098 osteosarcoma cell growth inhibition, synergistic combos for chromothripsis tumors, BGB or cisplatin IC20 combos (AID 1671454); conditions: CRL2098 osteosarcoma cells, drug combinations, stronger effect = higher value;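 also: cells exposed for 96 h before readout; 0% = vehicle DMSO and 100% = killing by high DMSO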
[16] = HD-MB03 medulloblastoma cell growth inhibition, synergistic combos for chromothripsis tumors, BGB or cisplatin IC20 combos (AID 1671455; in the data active = inhibition above about 83%;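 also: 0% = vehicle DMSO and 100% = high DMSO as cytotoxic control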); conditions: HD-MB03 medulloblastoma cells, stronger effect = higher value
[17] = MELAS cybrid survival, CellTiter-Glo 48 h, stronger effect = higher value
[18] = Rieske KO mouse fibroblast survival, CellTiter-Glo 72 h
[19] = measured here: combination with BGB IC40, at 0.05 µM

Chain of NAD(+) hydrolase SARM1 (Homo sapiens) (Q6SZW1 whole entry, looked up, the tested form may be a part): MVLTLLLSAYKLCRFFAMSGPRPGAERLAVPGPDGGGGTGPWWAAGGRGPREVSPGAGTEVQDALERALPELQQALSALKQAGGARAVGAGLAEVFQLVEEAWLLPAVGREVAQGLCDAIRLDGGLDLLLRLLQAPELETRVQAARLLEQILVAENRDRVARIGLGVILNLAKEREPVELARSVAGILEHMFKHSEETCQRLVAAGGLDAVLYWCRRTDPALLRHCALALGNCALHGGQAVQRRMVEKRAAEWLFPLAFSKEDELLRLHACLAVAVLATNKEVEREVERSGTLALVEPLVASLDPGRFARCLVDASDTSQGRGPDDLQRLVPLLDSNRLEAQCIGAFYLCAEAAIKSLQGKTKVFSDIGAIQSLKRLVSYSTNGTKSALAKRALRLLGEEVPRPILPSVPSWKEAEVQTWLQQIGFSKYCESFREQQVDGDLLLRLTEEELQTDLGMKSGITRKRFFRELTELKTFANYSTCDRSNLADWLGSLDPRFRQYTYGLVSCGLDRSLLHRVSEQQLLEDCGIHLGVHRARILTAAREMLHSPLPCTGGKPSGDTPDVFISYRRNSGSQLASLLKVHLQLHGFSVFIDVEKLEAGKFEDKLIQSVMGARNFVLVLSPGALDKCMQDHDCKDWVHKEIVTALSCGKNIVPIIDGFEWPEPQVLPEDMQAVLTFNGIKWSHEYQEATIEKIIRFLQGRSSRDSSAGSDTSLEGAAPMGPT
Chain of Mitogen-activated protein kinase 7 (Homo sapiens) (Q13164 whole entry, looked up, the tested form may be a part): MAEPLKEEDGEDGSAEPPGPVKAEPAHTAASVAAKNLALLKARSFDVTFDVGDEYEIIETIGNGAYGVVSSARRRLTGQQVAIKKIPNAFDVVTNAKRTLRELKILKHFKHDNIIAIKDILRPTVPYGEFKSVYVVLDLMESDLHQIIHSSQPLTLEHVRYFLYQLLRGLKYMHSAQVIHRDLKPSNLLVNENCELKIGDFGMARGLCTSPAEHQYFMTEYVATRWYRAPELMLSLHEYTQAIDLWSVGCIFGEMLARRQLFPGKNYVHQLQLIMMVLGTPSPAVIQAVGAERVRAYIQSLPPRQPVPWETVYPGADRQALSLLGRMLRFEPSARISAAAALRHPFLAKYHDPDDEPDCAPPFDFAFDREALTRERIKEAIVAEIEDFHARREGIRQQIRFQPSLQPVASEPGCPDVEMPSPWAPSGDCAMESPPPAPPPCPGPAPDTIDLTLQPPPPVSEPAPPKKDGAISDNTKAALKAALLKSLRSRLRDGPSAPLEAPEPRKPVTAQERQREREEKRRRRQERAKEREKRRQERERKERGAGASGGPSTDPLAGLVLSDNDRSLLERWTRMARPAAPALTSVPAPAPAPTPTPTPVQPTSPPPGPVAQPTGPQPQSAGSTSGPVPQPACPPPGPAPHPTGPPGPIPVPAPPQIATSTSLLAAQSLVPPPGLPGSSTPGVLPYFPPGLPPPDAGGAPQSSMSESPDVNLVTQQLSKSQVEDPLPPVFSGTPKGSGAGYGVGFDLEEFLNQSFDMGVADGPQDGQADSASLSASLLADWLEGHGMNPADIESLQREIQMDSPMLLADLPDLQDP

Structure (SMILES): Nc1nnc(-c2cccc(Cl)c2Cl)c(N)n1
- outcome [1]: inactive
- outcome [2]: inactive
- outcome [3]: inactive
- outcome [4]: inactive
- outcome [5]: inactive
- z-score [6, 17]: 1.04 (inactive) and -0.0755 (inactive) and -0.75 (inactive)
- z-score [6, 18]: -2.18 and 0.0455 and -0.484
- remaining NAD [7]: 10 nM (inactive)
- luciferase signal [8]: 44 AU (inactive)
- z-score [9]: 0.675 (inactive) and 0.31 (inactive) and 0.775 (inactive)

Structure (SMILES): CCn1cc(C(=O)O)c(=O)c2cc(F)c(N3CCNC(C)C3)c(F)c21 (stereo unspecified)
- outcome [1]: inactive
- outcome [2]: inactive
- outcome [3]: inactive
- outcome [4]: inactive
- outcome [5]: inactive
- z-score [6, 17]: -0.544 (inactive) and -0.435 (inactive)
- z-score [6, 18]: 0.167 and 0.141
- remaining NAD [7]: 10 nM (inactive)
- luciferase signal [8]: 36 AU (inactive)
- z-score [9]: 0.475 (inactive) and -0.065 (inactive)
- inhibition ([10]; at 0.5 µM, stronger effect = higher value): -15.3% (inactive) and -10.6% (inactive)
- inhibition ([10]; measured here: combination with BGB IC20, at 0.005 µM): -5.89% and -31.7%
- inhibition ([10]; measured here: combination with BGB IC40, at 0.005 µM): -27.7% and -17%
- inhibition [10, 19]: -32.7% and -10.2%
- inhibition ([10]; measured here: combination with cisplatin, at 0.5 µM, stronger effect = higher value): -27.9% and -16%
- inhibition ([10]; measured here: combination with cisplatin, at 5 µM, stronger effect = higher value): -19.1% and -19.2%
- inhibition ([11]; BGB combo, at 5 µM): -42.8% and -11.5%
- inhibition ([11]; at 0.5 µM): -39.6% (inactive) and -19.9% (inactive)
- inhibition ([11]; cisplatin combo, at 5 µM): -22.1% and -6.52%
- inhibition ([11]; measured here: with BGB IC20 combination, at 0.5 µM): -33.5% and -33.9%
- inhibition ([11]; measured here: with cisplatin IC20 combination, at 0.5 µM): -40.2% and -6.39%
- inhibition ([11]; single agent, at 5 µM): -51.7% and -21.7%
- inhibition ([12]; BGB IC20 combo, at 0.005 µM): -2.68% and 6.83%
- inhibition ([12]; BGB IC40 combo, at 0.005 µM): -5.47% and -12.9%
- inhibition ([12]; BGB IC40 combo, at 0.05 µM): -30.9% and -16.1%
- inhibition ([12]; at 0.5 µM): -32.8% (inactive) and -22.8% (inactive)
- inhibition ([12]; cisplatin combo, at 0.05 µM): -34.5% and -19.4%
- inhibition ([12]; cisplatin combo, at 0.5 µM): -41.4% and -25.5%
- inhibition ([12]; cisplatin combo, at 5 µM): -38.8% and -8.31%
- inhibition ([12]; measured here: 5 uM single agent, at 5 µM): -28.6% and -13.7%
- inhibition ([13]; at 0.5 µM): -35.3% (inactive) and -9.61% (inactive)
- inhibition [13, 19]: -24.9% and -19.8%
- inhibition ([13]; measured here: combination with cisplatin, at 0.5 µM): -39.3% and -32.8%
- inhibition ([13]; measured here: combination with cisplatin, at 5 µM): -53.1% and -17.8%
- inhibition ([14]; at 0.5 µM): -42.2% (inactive) and 22% (inactive)
- inhibition ([14]; measured here: with BGB IC20, at 0.5 µM): -50.9% and 58.5%
- inhibition ([14]; measured here: with BGB IC20, at 5 µM): -41.8% and 56%
- inhibition ([14]; measured here: with cisplatin IC20, at 0.5 µM): -43.1% and 12.8%
- inhibition ([14]; measured here: with cisplatin IC20, at 5 µM): -15.2% and -22.2%
- inhibition ([14]; single agent, at 5 µM): -37.9% and -11.7%
- inhibition ([15]; at 0.5 µM): -101% (inactive) and -12.1% (inactive)
- inhibition ([15]; measured here: combination with BGB at IC20, at 0.5 µM): -94% and -48.1%
- inhibition ([15]; measured here: combination with cisplatin at IC20, at 0.5 µM): -123% and -10.4%
- inhibition ([16]; at 0.5 µM): -11.4% (inactive) and -9.63% (inactive)
- inhibition ([16]; measured here: combo with BGB at IC20, at 0.5 µM): -10.9% and -2.68%
- inhibition ([16]; measured here: combo with cisplatin at IC20, at 0.5 µM): -12.2% and -16.4%
